Bioassay records as filed in PubChem.
Most compounds without a hit are left out; they make up all but 6.3% or so of the library.
TGFb SMAD3 inh = blocks TGF-b signaling | HepG2 CAGA-GFP TGF-b/SMAD3 reporter, GFP fluorescence, 18 h; TGF-beta stimulated, 500 pg/mL final | AID 588855 | Potency, µM (titrated, usually from 46.1 µM), without a hit: at the highest dose activity, negative = inhibition, usual class: inhibitors | hit rate 1.2% among 410,000; note: % is set by controls: 0 for no effect and ±100 for the full control effect; nearly all actives have a fitted effect of over 65% in size
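First, reporter cells (HEPG2 CAGA-GFP) rested 2 h at 37 degrees C. Next, compounds were pinned in and TGF-beta added to 500 pg/mL final. After 18 h, GFP was imaged per cell and summed per well.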
Gal4-VP16 FLuc = inhibits Gal4-VP16 luciferase reporter, ROR gamma counter-screen | hit rate 3.5% among 310,000 | Drosophila S2 Gal4-VP16 UAS-luciferase, luminescence, 20 h | Potency, µM (series often up to 53.6 µM), without a hit: at the highest dose activity, negative = inhibition, actives largely listed as inhibitors;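 note: Gal4-VP16 expression switched on by copper sulfate through the metallothionein promoter; % is set by controls: 0 for no effect and ±100 for the full control effect; nearly all actives have a fitted effect of over 50% in size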
HepG2 viability = kills HepG2 cells in TGF-b inhibitor counter-screen | HepG2 CAGA-GFP viability, ATP luminescence, 18 h | Potency, µM (titrated, usually from 46.1 µM), inactives show at the top dose activity change, negative = cytotoxicity, usual class: cytotoxic | hit rate 0.76% among 410,000 | AID 588856
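HepG2 CAGA-GFP cells (1000/well, DMEM with 1% FBS) received compound, then TGF-beta at 500 pg/mL final, and were incubated 18 hours at 37 degrees C. Viability was read by CellTiter-Glo luminescence. Media-only wells were set as complete cell-killing and DMSO as no toxicity.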
S2 tox = viability counter-screen for ATXN expression inhibitors. Potency, µM (titrated, usually from 56.7 µM), actives largely listed as cytotoxic. S2 cells (HEK-293 line with an ATXN2-luciferase reporter) viability, CellTiter-Fluor protease fluorescence, 24 h. AID 651635. hit rate 0.49% among 400,000; note: nearly all actives have a fitted effect of over 40% in size
ATXN2 expr inh = reduces ATXN2 reporter expression in HEK-293 cells; HEK-293 ATXN2-luciferase reporter, luminescence, 24 h; Potency, µM (top dose mostly 57 µM), for the others: at the highest dose activity change, negative = inhibition, usual class: inhibitors; hit rate 0.72% among 360,000; note: % is set by controls: 0 for no effect and ±100 for the full control effect; nearly all actives have a fitted effect of over 55% in size
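ATXN2-luciferase reporter cells (luciferase flanked by upstream and downstream ATXN2 gene portions) were treated 24 h at 37 °C with compounds at up to 57 uM. SteadyGlo luminescence gave expression; GF-AFC fluorescence gave viability.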
RORg inh = inhibitors of mouse ROR gamma transcriptional activity; P51450; Drosophila S2 Gal4-RORgamma UAS-luciferase reporter, 20 h; Potency, µM (doses to about 53.6 µM), for the others: top-dose activity change, negative = inhibition, actives largely listed as inhibitors; hit rate 5.4% among 310,000; AID 2551; note: % is set by controls: 0 for no effect and ±100 for the full control effect; nearly all actives have a fitted effect of over 60% in size
Target sequence (P51450 whole entry, looked up, the tested form may be a part): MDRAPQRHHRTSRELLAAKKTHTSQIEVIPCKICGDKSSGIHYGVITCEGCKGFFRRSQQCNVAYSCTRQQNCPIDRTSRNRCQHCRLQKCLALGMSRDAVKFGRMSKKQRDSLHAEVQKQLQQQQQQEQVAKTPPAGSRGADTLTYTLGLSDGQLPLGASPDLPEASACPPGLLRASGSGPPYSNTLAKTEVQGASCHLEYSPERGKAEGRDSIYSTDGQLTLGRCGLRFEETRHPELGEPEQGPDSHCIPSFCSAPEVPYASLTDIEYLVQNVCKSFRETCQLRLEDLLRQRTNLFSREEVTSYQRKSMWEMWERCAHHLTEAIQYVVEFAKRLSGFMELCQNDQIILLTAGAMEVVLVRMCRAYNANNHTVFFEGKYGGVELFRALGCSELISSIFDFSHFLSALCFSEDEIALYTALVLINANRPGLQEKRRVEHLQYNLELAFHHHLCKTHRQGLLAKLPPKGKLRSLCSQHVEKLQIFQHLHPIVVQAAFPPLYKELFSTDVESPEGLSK
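Stable Schneider cell line, Gal4 DNA-binding domain fused to ROR gamma, UAS-luciferase. Cmpd 1 hr RT → CuSO4 700 uM final → 20 hr RT → luciferase reagent 10 min → luminescence.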
The depositor's hits bear a star; i = inactive; ? = inconclusive; · = no result given; [ ] = remark or other dose. Calls come from the whole dose curve; as a rule, active = well fitted curve in the direction sought with a large enough effect; inconclusive = small, poorly fitted or top-dose-only effect, or another doubt; inactive = no such curve, though single readings can be large; an effect the other way counts as inactive or inconclusive. Potency is the fitted concentration of half-maximal effect.

SMILES	TGFb SMAD3 inh	Gal4-VP16 FLuc	HepG2 viability	S2 tox	ATXN2 expr inh	RORg inh
CCOc1ccc(-n2c(N)c(C(=O)NCc3ccco3)c3nc4ccccc4nc32)cc1	-12.6%	1.3%	-31.8%	i	?	?
COC(=O)N1C(=O)[C@@](c2ccccc2)(C2CCCC2)N1C(=O)OC	?	-3.0%	-80.8%	·	?	11.2µM*
FC(F)(F)c1cc(C(F)(F)F)c2ccc(N3CCN(c4ccc(Cl)cc4)CC3)nc2n1	-4.3%	-4.5%	-16.7%	·	·	13.9%
CC(=O)c1ccc(NC(=O)c2cn(-c3ccccc3)nc2-c2ccncc2)cc1	-11.7%	-14.5%	-14.1%	?	1.2%	13.9%
N#Cc1c[nH]n2c(NC3CCCCC3)c(-c3ccccc3F)nc12	-1.7%	·	-8.9%	i	2.6%	·
COc1ccc(OC)c(NC(=O)c2c(NCc3ccc(N(C)C)cc3)sc3c2CCCC3)c1	0.0%	·	-50.6%	22.4µM*	?	·
N#CCSc1nnc(-c2sc3ccccc3c2Cl)o1	0.0%	20.2%	-34.1%	i	-9.3%	?
CC(=O)c1c(C)[nH]c(C(=O)OCC(=O)Nc2ccc(C)cc2[N+](=O)[O-])c1C	-10.2%	?	-7.7%	i	-35.7%	10.6%[10 µM]
CCOCCCNc1nc2ccccc2n2c(CC)nnc12	-4.9%	·	-6.8%	·	·	·
Cc1ccsc1/C=C/C1=Cc2c(sc(NC(=O)CSc3n[nH]c(N)n3)c2C#N)C(C)(C)C1	10µM*	19.9%	12.6µM*	i	?	3.3%
O=C(Nc1ccc(Br)cc1)c1cc([N+](=O)[O-])cc([N+](=O)[O-])c1	-5.6%	?	-7.4%	i	-21.0%	-2.1%[1.91 µM]
COc1c(C)cccc1C(=O)NC(=S)Nc1ccccc1N1CCCC1	-9.4%	20µM*	-6.6%	i	13.1%	10µM*
N/C(=N\OC(=O)c1ccccc1Cl)c1ccncc1	-8.1%	?	6.7%	i	64.6%	?
Cc1cc(C)c2sc(NC(=O)c3ccc(N4C(=O)CCC4=O)cc3)nc2c1	-18.3%	?	0.5%	i	·	0.112µM*
COc1ccccc1Nc1nn2c(=O)c3ccc(C(=O)NCc4cccnc4)cc3nc2s1	·	-0.1%	·	·	·	0.3%
CN[C@@H]1[C@@H](O)[C@@H](O[C@@H]2[C@@H](O)[C@H](OC3OC(CN)=CCC3N)[C@@H](N)C[C@H]2N)OC[C@]1(C)O (stereo partly drawn)	·	·	·	i	·	·
O=C(Nc1cccc2cccnc12)c1ccc(Br)o1	0.7%	3.6%[0.365 µM]	-26.7%	i	14.5%	?
CCCCC(=O)NC(c1ccc(C(C)C)cc1)c1ccc2cccnc2c1O (stereo not drawn)	?	2.82µM*	-46.3%	i	-82.0%	2.51µM*
N#Cc1c(N)nc(SCc2ccccn2)c(C#N)c1-c1cccs1	-9.0%	-15.2%	-29.7%	?	?	12.6µM*
CCOC(=O)c1c(CC(C)C)csc1NC(=O)CCl	-9.9%	?	20µM*	?	-17.9%	-86.5%
COc1cc(O)c(C(=O)c2ccccc2)cc1S(=O)(=O)O	·	7.9%	·	i	10.7%	-10.3%
C=CCn1c(O)c(N=NC(=O)OCC)c2ccccc21	-11.7%	?	7.2%	i	6.5%	5.3%
O=c1c2cc(Br)ccc2nc(-c2ccc([N+](=O)[O-])cc2)n1O	?	7.9%	-20.6%	i	-36.2%	?
CCCCC1(Cc2ccc([N+](=O)[O-])cc2)C(=O)N(c2ccccc2)N(c2ccccc2)C1=O	-7.5%	7.08µM*	-21.8%	i	4.6%	?
CCn1c(=N)n(CCOc2ccc(Br)cc2)c2ccccc21	8.91µM*	·	-99.1%	·	·	·
SMILES	TGFb SMAD3 inh	Gal4-VP16 FLuc	HepG2 viability	S2 tox	ATXN2 expr inh	RORg inh
COc1cccc(-c2csc(N3CCN(C(=O)Nc4ccccc4Cl)CC3)n2)c1	-16.7%	-4.7%	-0.4%	i	·	?
Cc1cc(C)nc(Nc2n[nH]c(-c3cccc4ccccc34)n2)n1	17.3%	?	-11.3%	i	·	11.2µM*
N#C/C(=C\c1ccc([N+](=O)[O-])o1)c1nc2ccccc2[nH]1	?	1.58µM*	-34.8%	i	12.6µM*	2µM*
COc1ccc(CN(C)CC(O)COC(c2ccc(OC)cc2)c2ccc(OC)cc2)cc1 (stereo not drawn)	?	5.5%	22.4µM*	i	-3.7%	-30.9%
Cc1nnc(NC(=O)c2sc3ccccc3c2Cl)s1	-1.0%	8.91µM*	-21.5%	i	?	?
CC(=O)N1c2ccccc2[C@@H](C)[C@@H]1C	0.7%	·	-12.2%	i	6.1%	·
O=C(NC(=S)NCc1ccccc1)c1ccccc1F	1.3%	?	-24.0%	·	·	10µM*
CCc1nc(NC(C)C)c2oc3ccccc3c2n1	?	-0.8%	-5.4%	i	-8.6%	12.6µM*
O=C(O)COc1c(-c2ccco2)oc2ccccc2c1=O	8.5%	5.2%	-4.9%	i	1.9%	6.6%
CCC1CCCCN1CCCNC(=O)c1ccc2c(c1)N(Cc1cccc(Cl)c1)C(=O)c1ccccc1S2(=O)=O (stereo not drawn)	10µM*	·	-100.3%	·	·	·
COc1ccc(C2c3ccc4ccccc4c3Oc3ncn(CCO)c(=N)c32)cc1 (stereo not drawn)	0.0%	?	-10.8%	?	?	?
Cc1ccsc1/C=N/n1c(-c2cc(-c3ccccc3)n[nH]2)n[nH]c1=S	?	?	-107.5%	i	-11.5%	2.82µM*
Cc1ccc(/C=C2/CNC/C(=C/c3ccc(C)cc3)C2=O)cc1	10µM*	·	-51.1%	?	?	·
CCSc1nnc([C@H](Cc2ccccc2)NC(=O)OC(C)(C)C)o1	-10.6%	16.1%	-42.3%	i	4.6%	11.8%
COc1ccc(OC)c(NC(=O)c2cccc(N3C(=O)C4C5C=CC(C6CC56)C4C3=O)c2)c1 (stereo not drawn)	?	-17.2%	-16.0%	14.1µM*	·	?
CC(C)(C)n1ncc2c(=O)n(Cc3ccccc3Cl)cnc21	-9.2%	·	-3.7%	·	·	·
O=C(NCCCN1CCOCC1)c1ccc2c(c1)N(Cc1ccccc1)C(=O)c1ccccc1S2	0.2%	4.9%	-0.7%	i	7.4%	-3.7%
CC1(C)OC(=O)C2(Cc3ccc(Cl)cc3N3CCCC32)C(=O)O1 (stereo not drawn)	0.5%	·	7.4%	·	·	·
O=C(Nc1nc2cc3c(cc2s1)OCCO3)C1=COCCO1	-13.1%	2.24µM*	8.91µM*	i	?	1µM*
COc1ccc(N2C(=O)CS(=O)(=O)C23C(=O)N(Cc2c(F)cccc2Cl)c2ccccc23)cc1 (stereo not drawn)	4.9%	·	-8.3%	i	4.1%	·
CCOC(=O)CSc1nc(N)c(C#N)c(-c2cccs2)c1C#N	?	-9.7%	-30.1%	i	-3.1%	34.5%
COc1ccc(-c2ccc(/C=N/NC(=O)c3cccnc3)o2)c([N+](=O)[O-])c1	2.7%	?	-2.3%	·	-8.3%	20µM*
CCN1CCC(N(Cc2ccc3c(c2)OCO3)C(=O)Nc2cc(F)ccc2F)CC1	-16.9%	·	-19.5%	i	-8.7%	·
O=C(N/N=C1/CC(c2ccccc2)Oc2ccccc21)C1CC1 (stereo not drawn)	6.1%	-15.1%	4.7%	i	2.0%	11.2µM*
Cc1c(C(=O)NN)sc(-c2ccccc2)c1C#N	11.3%	?	-2.2%	i	?	10µM*
